From PubChem
Sampled rows, rich in hits. Any-hit rate of the full collection: about 3.2%.
Nrf2 activator: activates Nrf2 signaling. AREc32 ARE-luciferase reporter (MCF7-derived line), luminescence, 24 h. Potency, µM (series often up to 46.1 µM), inactives show top-dose activation, hits mostly activators. actives 0.31% (n = 410,000); also: potency is read from the fitted curve at half-maximal effect; % of control where 0% means no effect; nearly all actives have a fitted effect of over 65% in size
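AREc32 cells carrying an ARE-driven firefly luciferase reporter were seeded at 1000 cells/well in OPTI-MEM with 5% FBS, then exposed to compound for 24 hr at 37 deg C. Luminescence was read with Steady-Glo after 30 min at RT.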
IL-2 act: activators of IL-2; actives 0.065% (n = 360,000); IL-2 activation reporter assay, cell-based qHTS; stimulated with anti-CD3/CD4/CD28 beads; in transgenic mouse T cells; activation, % (series mostly up to about 46 µM); in the data active = activation above about 50%; inconclusive = mostly about 30% to 49%; also: 0% is about no effect
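Unstimulated transgenic mouse T cells, 750 per well, received compound and, after 60 minutes, anti-CD3/anti-CD4 bead plus anti-CD28 stimulation. EGFP and DsRed were quantified after 18 hours.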
p53 reactivator: restores transcriptional activity of mutant p53 | H1299 p53-A138V BP100-luciferase reporter, luminescence, 24 h | Potency, µM (highest dose often 92.2 µM), for the others: top-dose activity change, positive = activation, most hits filed as activators | actives 0.063% (n = 320,000); also: potency is read from the fitted curve at half-maximal effect; % of control where 0% means no effect; nearly all actives have a fitted effect of over 45% in size
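p53-null H1299 cells stably carrying temperature-sensitive p53-A138V and a BP100-luciferase reporter were pinned with compounds (4-point, 1:5 series) and held 24 hrs at 37 deg C. Luminescence was read 10 min after detection reagent.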
Nrf2 block: blocks Nrf2 signaling. A549 ARE-Fluc reporter, luciferase luminescence, 18-24 h. Potency, µM (highest dose often 46 µM), without a hit: at the top dose activity change, negative = inhibition, most hits filed as inhibitors. actives 2.1% (n = 360,000). AID 504444; also: potency is read from the fitted curve at half-maximal effect; % is scaled to controls: 0 for no effect and ±100 for the full control effect; nearly all actives have a fitted effect of over 60% in size
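Concentration-response testing used A549 ARE_Fluc cells at 5000 cells/well. Following an 18-24 h compound incubation, viability was read by fluorescence (Ex 405/Em 525) and luciferase output by luminescence.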
BRCA1 expr up: BRCA1 expression activation; Potency, µM (top dose mostly 46.1 µM), for the others: at the highest dose activation, hits mostly activators; MCF7-BRCA1-FFLuc reporter, luminescence, 48 h; response scale: scaled: vehicle 0%, 10 µM genistein 100%; actives 1.1% (n = 380,000); AID 624202; also: potency is read from the fitted curve at half-maximal effect; nearly all actives have a fitted effect of over 80% in size
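First, MCF7-BRCA1-FFLuc cells (2000/well) attach for 2 h; next, compounds are pin-added and incubated 48 h at 37 °C; finally, luciferase reagent is added and luminescence read after 15 min.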
A549 viability: A549 cytotoxicity, counter-screen for Nrf2 inhibitors. A549 ARE-Fluc cells, CellTiter-Fluor viability, 18-24 h. Potency, µM (top dose mostly 46 µM), without a hit: at the highest dose activity change, negative = cytotoxicity, usual class: inhibitors. actives 0.16% (n = 390,000); also: potency is read from the fitted curve at half-maximal effect; % is scaled to controls: 0 for no effect and ±100 for the full control effect
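Cytotoxicity counterscreen: CellTiter-Fluor fluorescence was measured in A549 ARE_Fluc cells after 18-24 h of compound exposure in a concentration series. The subsequent BugLite luminescent read reports ARE-luciferase activity.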
An asterisk follows results filed as active; ? = inconclusive; / = no result given; [ ] = remark or other dose. Unless noted, calls follow the shape of the dose curve; as a rule, active = well fitted curve in the direction sought with a large enough effect; inconclusive = small, poorly fitted or top-dose-only effect, or another doubt; inactive = no such curve, though single readings can be large; an effect the other way counts as inactive or inconclusive.

SMILES | Nrf2 activator | IL-2 act | p53 reactivator | Nrf2 block | BRCA1 expr up | A549 viability
COc1ccc2[nH]c3c(N4CCc5ccccc5C4)ncnc3c2c1 | -2% | -6 | 0% | 16µM* | -79% | 18µM*
CCn1c(C)nc2cc(C(=O)NNC(=S)Nc3ccc(Cl)cc3)ccc21 | 3% | 0 | 8% | ? | -2% | 1%
Cc1ccc(OCC(=O)Nc2c(C(=O)c3ccc(Cl)cc3)oc3ccccc23)cc1C | 0% | / | / | 8% | / | -2%
O=C(c1[nH]nc2c1CCc1ccccc1-2)N1CCN(Cc2ccc3c(c2)OCO3)CC1 | 1% | -5 | 1% | 15µM* | -27% | -17%
CCOC(=O)C(=Cc1ccc(-c2ccsc2C(=O)OC)o1)C(=O)OCC | ? | 0 | 6% | -24% | -62% | -20%
CC(CCc1ccc(O)cc1)NC(c1ccccc1)c1ccc(Cl)cc1 (stereo unspecified) | 0% | -2 | -58% | 23µM* | -47% | ?
Cn1c(/C(C#N)=C(\O)CN2CCN(Cc3ccccc3)CC2)nc2ccccc21 | 3% | 1 | -6% | 3% | -10% | 5%
Cc1ccc(-n2cc(-c3ccccc3)c3c(N4CCOCC4)ncnc32)cc1 | 0% | -2 | -2% | 23µM* | -46% | -20%
Cc1ccc(-c2nc3c4ccccc4[nH]c(=O)n3n2)cc1 | 4% | / | / | ? | -18% | -1%
CCN(CC)S(=O)(=O)c1ccc(C)c(NC(=O)CNc2cccc(S(=O)(=O)N3CCCC3)c2)c1 | 0% | -1 | -3% | ? | -35% | -17%
Cc1ccc(CSc2nccc(-c3c(C)nc4ccccn34)n2)cc1 | 0% | -1 | -3% | 8.2µM* | -59% | -20%
O=C(NCC(=O)N1CCN(Cc2ccccc2)CC1)c1cccs1 | -1% | 1 | 29% | ? | 10µM* | 4%
CCc1ccccc1NC(=O)Cn1c(=O)n(Cc2ccco2)c(=O)c2ccccc21 | 2% | / | / | 0% | 11% | -7%
CCc1ccccc1Nc1nc2ccccc2n2cnnc12 | 7% | / | / | 5% | / | -14%
O=C(c1cccs1)N1CCCc2cc(NS(=O)(=O)c3ccc(Cl)cc3)ccc21 | -1% | / | / | / | / | 1%
CC1CCN(C(=O)COC(=O)c2ccc3c(c2)OCCO3)CC1 | 0% | 0 | ? | 14% | ? | -7%
O=C(CC1C(=O)N(c2ccc(F)cc2)C(=O)N1Cc1cccnc1)Nc1ccc(F)cc1 (stereo unspecified) | 0% | / | / | 20% | / | 7%
CCc1nc2ccc(C(=O)NCc3ccc(SC)cc3)cc2nc1CC | 5% | / | / | / | / | -1%
CCC1CCCCN1S(=O)(=O)c1ccc(C(=O)Nc2sc3c(c2C(N)=O)CCC3)cc1 (stereo unspecified) | 0% | / | / | / | -3% | -8%
Cc1cc(NCc2ccccn2)n2nc(C)c(-c3ccc(Cl)cc3)c2n1 | 0% | -1 | -2% | 16µM* | -78% | -29%
Cc1ccc(-n2ncc3c(NCc4cccnc4)ncnc32)c(C)c1 | 0% | -2 | -1% | 9.2µM* | -33% | -13%
Cn1nc([N+](=O)[O-])c(C(C#N)c2ccccn2)c(Cl)c1=O (stereo unspecified) | ? | -1 | -13% | 12µM* | -75% | ?
CCN(Cc1ccccc1)S(=O)(=O)c1cc(Br)cc2c1N(C(=O)C1CC1)CC2 | 1% | / | / | -16%[9.27 µM] | -32% | 1%
COc1cccc(C(=O)Nc2ccncc2)c1OC | 0% | 1 | / | 23µM* | -25% | -4%
CCc1ccc(OCCNC(=O)c2cc(SC)ccc2Cl)cc1 | 0% | 1 | -2% | 18µM* | -16% | ?
SMILES | Nrf2 activator | IL-2 act | p53 reactivator | Nrf2 block | BRCA1 expr up | A549 viability
Cc1nn(-c2ccccc2)c(C)c1/C=N/NC(=O)c1cc(-c2ccc(Cl)s2)[nH]n1 | 0% | 0 | -4% | 10µM* | -93% | -8%
C/C(=N\NC(=O)C1CC1)c1ccc(C)c(C)c1 | 1% | -3 | 12% | 2% | 10µM* | -2%
COc1ccc2c(c1)cc1c(=O)n(CC(=O)NCCc3ccccc3)nc(C)n12 | 1% | / | / | 2% | / | -5%
COc1ccc(-c2csc(NC(=O)c3ccccc3F)c2C(=O)O)cc1 | -1% | -1 | 11% | 13µM* | 6.3µM* | -19%
Cc1cccc(NC(=O)CSc2nc3ccccc3c(=O)n2C)c1 | 0% | -4 | -2% | 12µM* | -13% | -5%
O=C(CCO)c1ccc(O)cc1 | -1% | 0 | 1% | -2% | -1% | 1%
Cc1ccc(C(=O)N2N=C(c3cccc(NS(C)(=O)=O)c3)CC2c2cccs2)cc1 (stereo unspecified) | 14% | 2 | -6% | 23µM* | -46% | 0%
CCOc1ccc(NC(=O)/C(C#N)=C\c2ccc(N3CCCC3)c(C)c2)cc1 | 0% | 174* | / | 4% | -38% | -1%
CCn1c(C)cc(/C=C2/SC(=O)N(C(C)C(=O)OC)C2=O)c1C (stereo unspecified) | 3% | 0 | 12% | ? | 4.5µM* | -11%
CN(Cc1cc(Cl)cc(Cl)c1)CC(C(=O)c1ccccc1)c1ccccc1 (stereo unspecified) | 11µM* | -1 | / | -8% | -68% | 11%
CCCCOc1ccc(C(=O)Nc2ccc(SC(F)F)cc2)cc1OC | 2% | -3 | 19% | -23% | -11% | -26%
Cc1cc(-c2ccccc2)n(-c2ccccc2)n1 | 2% | -2 | ? | ? | 8.9µM* | 0%
CCCCn1c(SCC(=O)Nc2nnc(CC)s2)nc2c1c(=O)n(C)c(=O)n2C | 0% | 0 | 8% | 8.2µM* | -89% | -3%
CC(C)(C)c1ccc(Oc2ccc(NC(=O)c3cccs3)cn2)cc1 | -1% | -4 | 8% | 16µM* | -68% | -17%
COc1ccc(-c2nc3sc(CCNC(=O)C(=O)Nc4cc(C)cc(C)c4)c(C)n3n2)cc1 | -1% | / | / | / | / | -1%
COc1ccc(CN=C2Nc3ccccc3CS2)cc1 | 1% | -1 | 10µM* | ? | ? | -21%
O=C(CSc1nncs1)NC(=O)Nc1ccc2c(c1)OCCO2 | 0% | -3 | 16% | ? | 4.5µM* | 2%
CCCCNC(=O)CO/N=C(\C)c1cc2ccccc2o1 | 8% | -1 | ? | 24% | 77% | 0%
COc1cccc(-c2nn(C)c3sc(C(=O)Nc4ccc5c(c4)OCCO5)cc23)c1 | 8% | -2 | 1% | -24% | 59% | -25%
FC(F)(F)c1ccccc1Cc1c(-c2cccc(Br)c2)nc2c3ccccc3ccn12 | 13µM* | 0 | / | / | -23% | /
O=C(Nc1ccc(-c2cn3cccnc3n2)cc1)c1ccccc1F | -1% | / | / | / | / | -6%
CCOc1cc(C2c3c(oc4ccc(F)cc4c3=O)C(=O)N2Cc2ccco2)ccc1O (stereo unspecified) | 3% | / | / | 3% | / | -1%
CC(C)(C)CN1CCN(Cc2nc(-c3ccc(F)cc3)cs2)CC1CCO (stereo unspecified) | 0% | -1 | / | 21µM* | -52% | -10%
